This is a sample that favours compounds with a hit; in the whole collection about 3.4% have one here.
GLS inh: glutaminase GLS (human) inhibition; GLS enzymatic activity, qHTS titration; Potency, µM (doses to about 45.5 µM), inactives show at the top dose activity change, negative = inhibition, usual class: inhibitors; 410,000 tested, 0.21% active; AID 624170; note: % is set by controls: 0 for no effect and ±100 for the full control effect
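Coupled fluorescence readout: glutamate oxidase/HRP/Amplex Red detect glutamate formed by hKGA from L-glutamine (1 mM solution added). Buffer 45 mM KH2PO4 pH 8.2, 0.02% Tween-20; reads at t0 and 30 min RT.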
Mito fusion act: mitochondrial division inhibition or fusion activation. S. cerevisiae fusion-defective mutant growth rescue, CellTiterGlo 48 h. Potency, µM (highest dose often 46.1 µM), without a hit: top-dose growth rescue (activation), hits mostly activators. 320,000 tested, 0.23% active. AID 485298; note: % of control where 0% means no effect; nearly all actives have a fitted effect of over 45% in size
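Read-out: ATP-based luminescence (CellTiterGlo, 10 min ambient) reporting growth of fusion-defective ts yeast after 48 hours at 37C on glycerol/ethanol YPEG medium in the presence of compound.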
PLK1 PBD block: blocks phosphopeptide binding to human PLK1 polo-box domain; Plk1 PBD binding of FITC phosphopeptide, fluorescence polarization; 360,000 tested, 2.8% active; AID 720504; Potency, µM, for inactives: max response, negative = inhibition, usual class: inhibitors; note: series mostly up to about 57 µM; % is set by controls: 0 for no effect and ±100 for the full control effect; nearly all actives have a fitted effect of over 65% in size
PKM2 act: increases activity of human pyruvate kinase M2. purified PKM2, Kinase-Glo ATP luminescence, activation; response scale: 0% is enzyme alone, no compound. 260,000 tested, 0.34% active. Potency, µM (highest dose often 57.5 µM), without a hit: at the highest dose activation, usual class: activators. P14618. AID 1631; note: % is set by controls: 0 for no effect and ±100 for the full control effect; nearly all actives have a fitted effect of over 55% in size
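ATP formation by purified human PK-M2, quantified via coupled luciferase luminescence after 1 h at room temperature with 0.1 mM ADP and 0.5 mM PEP final.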
GCN5L2 inh: inhibitors of human GCN5L2 histone acetyltransferase; Q92830; GCN5L2 HAT assay, ThioGlo1 CoA-SH fluorescence; Potency, µM (doses to about 58.9 µM), for the others: at the highest dose activity change, negative = inhibition, hits mostly inhibitors; 390,000 tested, 0.21% active; note: % is set by controls: 0 for no effect and ±100 for the full control effect
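Preincubate 20nM GCN5L2 with compound 15 min, RT → add 50uM ThioGlo1 + 75uM H3(1-25) + 70uM acetyl-CoA → read fluorescence 0 and 20 min. Primary qHTS; fluorescent artifacts likely.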
VDR inhibitor: vitamin D3 receptor (human) inhibition | P11473 | VDR-SRC2-3 peptide fluorescence polarization, 2 h | Potency, µM, inactives show max response, negative = inhibition, hits mostly inhibitors | 400,000 tested, 0.93% active | AID 504847; note: % is set by controls: 0 for no effect and ±100 for the full control effect
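Two reagent solutions held at 4 deg C in the dark were dispensed, compounds pinned at 23 nl, and the mixture incubated 2 h at room temperature. Read-out: fluorescence polarization of VDR–SRC2-3 peptide binding.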
* = called active by the depositor; [ ] = another dose, or the depositor's remark. Calls come from the whole dose curve; as a rule, active = well fitted curve in the direction sought with a large enough effect; inconclusive = small, poorly fitted or top-dose-only effect, or another doubt; inactive = no such curve, though single readings can be large; an effect the other way counts as inactive or inconclusive. Potency is the fitted concentration of half-maximal effect.

For Oc1c(N=Nc2ccc(F)cc2)ccc2ccccc12 the results were GLS inh -33%, Mito fusion act -4%, PLK1 PBD block 9.5µM*, PKM2 act -12%, GCN5L2 inh 3% and VDR inhibitor inconclusive.
O=C(c1ccc(N2CCOCC2)cc1)N1CCCC(Nc2ccccc2)C1 (stereo unspecified) was read as GLS inh inconclusive, Mito fusion act 9%, PLK1 PBD block 9.5µM*, GCN5L2 inh -2% and VDR inhibitor inconclusive.
For CN(C)c1ccc(N/C=C/C(=O)c2ccccc2)cc1 the results were GLS inh 8%, Mito fusion act -6%, PLK1 PBD block 9%, PKM2 act -53%, GCN5L2 inh -7% and VDR inhibitor 79µM*.
`CN(C(=O)CSc1nc(N)cc(=O)[nH]1)C1CCCCC1` gave GLS inh -4% and PLK1 PBD block -10%.
`Cc1ccc(NC(=S)Nc2cccc3cnccc23)cc1C` gave GLS inh 0%, Mito fusion act 2%, PLK1 PBD block 27µM*, PKM2 act 8%, GCN5L2 inh 15% and VDR inhibitor inconclusive.
Screening COc1ccc(Oc2nc3c(c(=O)n(C)c(=O)n3C)n2Cc2ccccc2)cc1 returned GLS inh 1%, Mito fusion act 3%, PLK1 PBD block 27µM*, PKM2 act -4%, GCN5L2 inh 0% and VDR inhibitor -17%.
CCn1c2ccccc2c2cc(NC(=O)CSc3nnc(-c4ccc(OC)c(OC)c4)n3N)ccc21 was read as Mito fusion act -6%, PLK1 PBD block -8%, PKM2 act 18%, GCN5L2 inh 5.6µM* and VDR inhibitor 4%.
Screening C#CCOC(=O)NC(/C=C/CCCC)c1ccccc1 (stereo unspecified) returned PKM2 act -2%.
Cc1noc(C)c1-c1nccc(NC2CC2)n1 was read as GCN5L2 inh inconclusive and VDR inhibitor 50µM*.
`COc1ccc(CCNC(=O)CSc2ccccc2)cc1OC` gave GLS inh 8%, Mito fusion act -5%, PLK1 PBD block -1%, PKM2 act 0%, GCN5L2 inh -6% and VDR inhibitor -6%.
For Cc1cnc(CNc2ncncc2-c2ccoc2)cn1 the results were GCN5L2 inh -5% and VDR inhibitor inconclusive.
For CNC[C@H]1OCc2ccccc2-c2ccccc2C(=O)N([C@H](C)CO)C[C@H]1C the results were GLS inh 7% and PLK1 PBD block -6%.
For COc1ccc2c(c1)CCC1C2CC[C@@]2(C)C1CC[C@@H]2NCCCCCCN1C(=O)CCC1=O (stereo partly specified) the results were Mito fusion act inconclusive, GCN5L2 inh -5% and VDR inhibitor 5%.
For O=C(NCc1cccs1)C1CCN(S(=O)(=O)c2cccs2)CC1 the results were GLS inh 1%, Mito fusion act 0%, PLK1 PBD block 3%, PKM2 act 16µM*, GCN5L2 inh 1% and VDR inhibitor -2%.
`COC(=O)c1ccc(-c2noc(CN(Cc3nccn3C)C(C)C)n2)cc1` gave GLS inh 6%, Mito fusion act -18%, PLK1 PBD block 17µM*, PKM2 act -1%, GCN5L2 inh 0% and VDR inhibitor -24%.
Screening S=C(NCCCN1CCOCC1)NCCCN1CCOCC1 returned GLS inh 12%, Mito fusion act -4%, PLK1 PBD block 5.3µM*, PKM2 act 3%, GCN5L2 inh -6% and VDR inhibitor inconclusive.
Screening COc1ccccc1NC(=O)CCS(=O)(=O)c1cc2c(cc1Cl)NC(=O)CO2 returned GLS inh -5%, Mito fusion act 6%, PLK1 PBD block -6%, PKM2 act 3%, GCN5L2 inh 2% and VDR inhibitor -5%.
